Results taken from PubChem BioAssay AID1159580 (chemical genetic matrix, 2015).
The campaign covered roughly 5,500 compounds. About 2,000 (36%) were called active. Not shown: some 18% with an inconclusive outcome. Cut-off read from the data, not from the text of the source: active = normalized growth mostly below about 0.91 (no sharp cut-off); inconclusive = no clear call, values can overlap the other calls; inactive = mostly above about 0.92. The list shows a part of the results.

Assay: chemical genetic growth profiling, strain panel (AID 1159580);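 note: tested at 20 µM; growth read once vehicle control cultures reached saturation at 30 °C; 1 = growth at the plate median or of vehicle wells; lower values mean less growth of the strain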
Settings: S. cerevisiae deletion strains, growth OD
[1] = locus YAR019C, strain CDC15, hits give low values
[2] = locus YBL105C, strain PKC1, hits give low values
[3] = locus YBR135W, strain CKS1, hits give low values
[4] = locus YBR136W, strain MEC1, hits give low values
[5] = locus YBR160W, strain CDC28, hits give low values
[6] = locus YDL017W, strain CDC7, hits give low values
[7] = locus YDL028C, strain MPS1, hits give low values
[8] = locus YDL101C, strain DUN1, hits give low values
[9] = locus YDL108W, strain KIN28, hits give low values
[10] = locus YDL132W, strain cdc53, hits give low values
[11] = locus YDL214C, strain PRR2, hits give low values
[12] = locus YDR052C, strain DBF4, hits give low values
[13] = locus YDR054C, strain cdc34, hits give low values
[14] = locus YDR226W, strain ADK1, hits give low values
[15] = locus YDR477W, strain SNF1, hits give low values
[16] = locus YER123W, strain YCK3, hits give low values
[17] = locus YER133W, strain GLC7, hits give low values
[18] = locus YFL009W, strain cdc4, hits give low values
[19] = locus YFL029C, strain CAK1, hits give low values
[20] = locus YFR003C, strain YPI1, hits give low values
[21] = locus YFR019W, strain FAB1, hits give low values
[22] = locus YFR028C, strain CDC14, hits give low values
[23] = locus YGR040W, strain KSS1, hits give low values
[24] = locus YGR052W, strain FMP48, hits give low values
[25] = locus YGR092W, strain DBF2, hits give low values
[26] = locus YHR030C, strain SLT2, hits give low values
[27] = locus YHR079C, strain IRE1, hits give low values
[28] = locus YHR082C, strain KSP1, hits give low values
[29] = locus YHR205W, strain SCH9, hits give low values
[30] = locus YIL147C, strain SLN1, hits give low values
[31] = locus YJL095W, strain BCK1, hits give low values
[32] = locus YJL128C, strain PBS2, hits give low values
[33] = locus YJL157C, strain FAR1, hits give low values
[34] = locus YJR016C, strain ILV3, hits give low values
[35] = locus YJR066W, strain TOR1 (second series), hits give low values
[36] = locus YJR066W, strain TOR1, hits give low values
[37] = locus YKL048C, strain ELM1, hits give low values
[38] = locus YKL067W, strain YNK1, hits give low values
[39] = locus YKL101W, strain HSL1, hits give low values
[40] = locus YKL193C, strain SDS22, hits give low values
[41] = locus YKL203C, strain TOR2, hits give low values
[42] = locus YLR113W, strain HOG1, hits give low values
[43] = locus YLR133W, strain CKI1, hits give low values
[44] = locus YLR403W, strain SFP1, hits give low values
[45] = locus YML070W, strain DAK1, hits give low values
[46] = locus YMR001C, strain CDC5, hits give low values
[47] = locus YMR205C, strain PFK2 (second series), hits give low values
[48] = locus YMR277W, strain FCP1, hits give low values
[49] = locus YNL006W, strain LST8, hits give low values
[50] = locus YNL020C, strain ARK1, hits give low values
[51] = locus YNL161W, strain CBK1, hits give low values
[52] = locus YNL183C, strain NPR1, hits give low values
[53] = locus YNL207W, strain RIO2, hits give low values
[54] = locus YNL222W, strain SSU72, hits give low values
[55] = locus YNL307C, strain MCK1 (second series), hits give low values
[56] = locus YOL078W, strain AVO1, hits give low values
[57] = locus YOL136C, strain PFK27, hits give low values
[58] = locus YOR061W, strain CKA2, hits give low values
[59] = locus YOR119C, strain RIO1, hits give low values
[60] = locus YOR231W, strain MKK1, hits give low values
[61] = locus YOR329C, strain SCD5, hits give low values
[62] = locus YPL031C, strain PHO85, hits give low values
[63] = locus YPL153C, strain RAD53, hits give low values
[64] = locus YPL204W, strain HRR25, hits give low values
[65] = locus YPL209C, strain IPL1, hits give low values
[66] = locus YPL256C, strain CLN2, hits give low values
[67] = locus YPR025C, strain CCL1, hits give low values
[68] = locus YPR106W, strain ISR1, hits give low values
[69] = locus YPR111W, strain DBF20, hits give low values
[70] = strain NNK1, hits give low values
[71] = strain TSCII, hits give low values

Measured: normalized growth

O=C(NNc1ccccc1F)c1ccno1
inactive: [1] 0.981 | [2] 0.97 | [3] 0.976 | [4] 0.98 | [5] 0.977 | [6] 0.987 | [7] 0.981 | [8] 0.979 | [9] 0.983 | [10] 0.973 | [11] 0.942 | [12] 0.979 | [13] 0.975 | [14] 0.983 | [15] 0.948 | [16] 0.869 | [17] 0.957 | [18] 0.986 | [19] 0.979 | [20] 0.982 | [21] 0.92 | [22] 0.982 | [23] 0.915 | [24] 1.01 | [25] 0.904 | [26] 0.959 | [27] 0.952 | [28] 0.998 | [29] 0.934 | [30] 0.983 | [31] 0.937 | [32] 0.972 | [33] 0.929 | [34] 0.979 | [35] 0.886 | [36] 1.01 | [37] 0.937 | [38] 0.943 | [39] 0.905 | [40] 0.978 | [41] 1.01 | [42] 0.863 | [43] 0.93 | [44] 0.934 | [45] 0.906 | [46] 0.979 | [47] 0.95 | [48] 0.986 | [49] 0.993 | [50] 0.929 | [51] 0.979 | [52] 0.937 | [53] 0.984 | [54] 0.976 | [55] 0.924 | [56] 0.98 | [57] 0.909 | [58] 0.884 | [59] 0.996 | [60] 0.888 | [61] 0.985 | [62] 0.964 | [63] 0.909 | [64] 0.937 | [65] 0.976 | [66] 0.914 | [67] 0.978 | [68] 0.968 | [69] 0.961 | [70] 0.983 | [71] 0.977

Cc1nnsc1C(=O)Nc1cc(C(F)(F)F)cc(C(F)(F)F)c1
inactive: [1] 0.956 | [2] 0.957 | [3] 0.953 | [4] 0.958 | [5] 0.962 | [6] 0.958 | [7] 0.959 | [8] 0.964 | [9] 0.958 | [10] 0.95 | [11] 0.987 | [12] 0.966 | [13] 0.951 | [14] 0.955 | [15] 0.995 | [16] 1 | [17] 1.01 | [18] 0.948 | [19] 0.958 | [20] 0.955 | [21] 0.987 | [22] 0.964 | [23] 1 | [24] 1.02 | [25] 0.974 | [26] 1 | [27] 0.908 | [28] 1.07 | [29] 0.846 | [30] 0.957 | [31] 0.946 | [32] 0.957 | [33] 1.01 | [34] 0.956 | [35] 0.976 | [36] 1.1 | [37] 0.993 | [38] 0.977 | [39] 0.961 | [40] 0.947 | [41] 1.06 | [42] 0.961 | [43] 0.991 | [44] 0.941 | [45] 0.997 | [46] 0.962 | [47] 0.984 | [48] 0.951 | [49] 0.964 | [50] 0.985 | [51] 0.957 | [52] 1.05 | [53] 0.954 | [54] 0.961 | [55] 0.992 | [56] 0.951 | [57] 0.985 | [58] 0.996 | [59] 1.05 | [60] 1.03 | [61] 0.966 | [62] 1 | [63] 0.989 | [64] 0.99 | [65] 0.961 | [66] 0.864 | [67] 0.967 | [68] 0.948 | [69] 0.943 | [70] 0.925 | [71] 0.954
